From PubChem BioAssay AID620 (Sanford-Burnham Center for Chemical Genomics, 2007) come the findings set out here.

Hit rate of the full screen: of about 87,000 compounds, about 360 (0.41%) were called active. The list comes from a sample in which actives are over-represented; it also holds similar structures and randomly drawn compounds. Unmarked numbers belong to inactive results. Rule as the data show it: active = cytotoxicity above about 50%; inactive = the rest.

This assay is described as follows: cytotoxicity in HT1080 fibrosarcoma cells, cell-based, fluorescence readout (AID 620).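 Also: cells exposed to compound overnight then 4 h with Alamar Blue; 0% = vehicle DMSO and 100% = killing control.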 The conditions noted are these: HT1080 viability, at 10 µM, stronger effect = higher value.
With `COc1cc(NC(=O)C2CCCO2)c(C(=O)O)cc1OC` (stereo not drawn), the cytotoxicity was 6.7%.

In the case of `CCOc1ccc(S(=O)(=O)N2c3ccccc3CC2C)cc1` (stereo not drawn), the cytotoxicity is 74.1% (active).

With `COc1cc(C2CC(=O)c3cnc(N4CCN(Cc5ccccc5)CC4)nc3C2)cc(OC)c1OC` (stereo not drawn), the cytotoxicity was 52.5% (active).

Regarding `Cc1cc(C(=O)OCC(=O)NCc2ccco2)c(C)n1-c1ccccc1`, the cytotoxicity was 62.1% (active).

For the molecule `COc1ccc(CC(=O)NCc2nnc(SCC(=O)N3CCN(c4ccccc4)CC3)n2C)cc1`, the cytotoxicity was -7%.

Consider `COc1ccc(C(c2nnnn2C2CCCC2)N2CCN(C3CCCC3)CC2)cc1OC` (stereo not drawn), for which the cytotoxicity is -1.8%.

As to `Cn1c(N)c(C(=O)COC(=O)c2ccco2)c(=O)n(C)c1=O`, the cytotoxicity was -0.9%.

On to `CC(C)(C)NC(=O)c1ccccc1-c1nc(-c2ccccc2Cl)no1`, for which the cytotoxicity is -5.2%.

`COc1ccc(-c2cc(C(F)(F)F)nc(S(C)(=O)=O)n2)cc1OC`: the cytotoxicity was 10.4%.

Consider `O=C(NCc1ccccn1)C1CCCN(Cc2cnn(-c3ccccc3)c2-n2cccc2)C1` (stereo not drawn), for which the cytotoxicity is -8.2%.

In the case of `Cc1ccc(NC2=NCC(=O)N2Cc2ccccc2)c(C)c1`, the cytotoxicity was -14.9%.

`O=C(N1CCN(CCO)CC1)N1c2ccccc2C=Cc2ccccc21`: the cytotoxicity is 3.2%.

For `CCCOC(=O)c1[nH]c2c(c1C)C(=O)CC(c1cccs1)C2` (stereo not drawn), the cytotoxicity is 66.7% (active).

`COc1ccc(C(=O)Oc2ccc(/C=N/O)cc2)cc1`: the cytotoxicity was 2.6%.

As to `COc1ccc(N/N=C(/Oc2ccc([N+](=O)[O-])cc2)C(C)=O)cc1`, the cytotoxicity is 5.4%.

Turning to `COc1ccccc1NC(=O)c1oc2ccccc2c1NC(=O)c1ccco1`, the cytotoxicity was 0.3%.

As for `CC(=O)Cc1nsc(NC(=O)C2Cc3ccccc3C(=O)O2)n1` (stereo not drawn), the cytotoxicity is -9.2%.

In the case of `CC(=O)Nc1ccc(NC(=O)Cn2c(CC(=O)N3CCCC3)nc3ccccc32)cc1`, the cytotoxicity is -27.7%.

As to `COc1ccc(Cl)cc1S(=O)(=O)N1CCN(C(=O)c2cc(OC)c(OC)c(OC)c2)CC1`, the cytotoxicity is -2.5%.

Regarding `CCSc1nnnn1-c1ccccc1`, the cytotoxicity is 11%.

On to `O=C(NC1CCCCCC1)c1cc2n(n1)C(C(F)(F)F)CC(c1ccco1)N2` (stereo not drawn), for which the cytotoxicity was -4.1%.

`Cc1ccc2c(c1)c(=O)c1c3n2CCN(C(=O)CCl)C3CC1` (stereo not drawn): the cytotoxicity is 102% (active).

As for `CCOC(=O)Nc1sc(C(=O)N(CC)CC)c(C)c1C(=O)OCC`, the cytotoxicity was -6%.

On to `CCCC1=Nc2cc(C(=O)NCCCOC(C)C)ccc2Sc2ccccc21`, for which the cytotoxicity is 6.2%.

On to `CCOC(=O)c1sc(Nc2ccccc2)nc1C`, for which the cytotoxicity is 15%.

Consider `CCN1C(=C2C(=O)c3ccccc3C2=O)C=Cc2ccccc21`, for which the cytotoxicity is 12.1%.

On to `COCCn1c(SCC#N)nnc1-c1ccccc1`, for which the cytotoxicity is 22.4%.

Take `Cc1cccc(NS(=O)(=O)c2cccc3cccnc23)n1`: the cytotoxicity was 9%.

On to `COc1ccc(Nc2nc(C)cc(C)c2C(N)=O)cc1`, for which the cytotoxicity is 3.9%.

Consider `O=C(Cn1nnc(-c2ccccc2NC(=O)c2cccs2)n1)Nc1ccccc1`, for which the cytotoxicity was 0.3%.

Regarding `CCCOc1ccc2nc(NC(=O)OC)[nH]c2c1`, the cytotoxicity was 64.1% (active).

Take `CCOC(=O)c1ccc2ncc(C(=O)OCC)c(NCc3ccco3)c2c1`: the cytotoxicity was 1.9%.

In the case of `CCSc1nnc(-c2ccc(S(=O)(=O)N3CCOCC3)cc2)n1CC1CCCO1` (stereo not drawn), the cytotoxicity was -1.1%.

In the case of `Cc1ccc(S(=O)(=O)N2CCN(C(=O)c3ccc(OCc4c(C)noc4C)cc3)CC2)cc1`, the cytotoxicity was -2.3%.

Take `COc1ccccc1C(=O)N1CCN(c2cccc(Cl)c2)CC1`: the cytotoxicity is 53% (active).

Consider `CCOc1ccc(Nc2cc(C)nc(N3CCOCC3)n2)cc1`, for which the cytotoxicity is -0.6%.

Turning to `Nc1cccc2cnccc12`, the cytotoxicity is 20.7%.

For `Cc1cc(C)c2nc(SCC(=O)N3CCCCC3)c(C#N)cc2c1`, the cytotoxicity is -0.9%.

Take `Cc1c(C(=O)OCCOC(C)C)[nH]c2c1C(=O)CC(c1ccco1)C2` (stereo not drawn): the cytotoxicity is 66.2% (active).

`Cc1ccc(-n2c(SCC(=O)OC(C)C)nnc2-c2cnccn2)cc1`: the cytotoxicity was 0.6%.

For the molecule `CC(C(=O)N=c1sc2ccccc2n1C)N1C(=O)C2CC=CCC2C1=O` (stereo not drawn), the cytotoxicity was -11%.

Take `COCc1[nH]nc2c1C(c1ccccc1Cl)C(C#N)=C(N)O2` (stereo not drawn): the cytotoxicity is -4.4%.

For `COCCNC(=O)C(c1cccs1)N(C(=O)Cn1nnc2ccccc21)c1ccccc1` (stereo not drawn), the cytotoxicity was 2.1%.

Take `COc1ccc(Br)cc1CN1CCCC(C(=O)N2CCCCCC2)C1` (stereo not drawn): the cytotoxicity was 1.9%.

As for `COC(=O)c1[nH]c2c(c1C)C(=O)CC(c1cc(OC)ccc1OC)C2` (stereo not drawn), the cytotoxicity was -2.1%.

On to `CC(=O)Nc1ccc(S(=O)(=O)N2CCCc3ccccc32)cc1`, for which the cytotoxicity is 23.1%.

With `CCOc1ccc(NC(=O)Cn2nnc(C(=O)NCc3ccco3)c2N)cc1`, the cytotoxicity is 11.4%.

For the molecule `O=C(c1ccccc1F)N1CCN(c2cccc(C(F)(F)F)c2)CC1`, the cytotoxicity is -6.8%.

As to `Brc1ccc(C2C3=C(Nc4ncnn42)c2ccccc2OC3c2ccncc2)cc1` (stereo not drawn), the cytotoxicity was 44.4%.

On to `Cc1ccc2[nH]c(=O)c(-c3nc4ccccn4c3NCc3ccco3)cc2c1`, for which the cytotoxicity is -4.4%.

`COc1ccc2c(c1)C(C1=C(O)CC(C)(C)CC1=O)C1=C(CC(C)(C)CC1=O)O2` (stereo not drawn): the cytotoxicity was 10.3%.

Regarding `Cc1cc(NC(=O)c2oc3ccccc3c2C)ccc1-n1cnnn1`, the cytotoxicity is 75.3% (active).

For the molecule `CC1=C(C(=O)OCc2ccccc2)C(c2ccco2)C2=C(CC(C)(C)CC2=O)N1` (stereo not drawn), the cytotoxicity was -6.1%.

Turning to `Cc1cc(C)c(NC(=O)c2ccc(S(=O)(=O)N3CCOCC3)cc2)c(C)c1`, the cytotoxicity is -5.9%.

On to `O=C(COc1ccccc1)NCC(c1cccs1)N1CCOCC1` (stereo not drawn), for which the cytotoxicity was -8.1%.

Turning to `COc1ccc(C2CC(=O)c3cnc(N4CCN(Cc5ccccc5)CC4)nc3C2)cc1` (stereo not drawn), the cytotoxicity was 22.6%.

With `CN1CCC(N(C)C(=O)c2ccccc2Nc2ccc(SC(F)F)cc2)CC1`, the cytotoxicity is 5.3%.

Regarding `CCS(=O)(=O)n1nc(-c2ccc(Cl)cc2)nc1N`, the cytotoxicity was 0.1%.

With `COc1ccc([C@H]2[C@@H](C#N)[C@H](C#N)N3CCCN23)cc1`, the cytotoxicity was 5.9%.

With `CCC(=O)N1CCN(c2ccc(NC(=O)c3cc4ccccc4o3)cc2Cl)CC1`, the cytotoxicity was 96.3% (active).

`Cc1cc(C)c2c(N)c(C(=O)NCc3ccco3)sc2n1`: the cytotoxicity was 10.7%.

As to `COc1ccc2[nH]c(=O)c(C(c3nnnn3C3CCCC3)N3CCN(Cc4ccc5c(c4)OCO5)CC3)cc2c1` (stereo not drawn), the cytotoxicity is -0.4%.

As to `CCOC(=O)CSc1nc2c(c(=O)[nH]c(=O)n2C)n1C/C=C(/C)Cl`, the cytotoxicity was 12%.
